Data from PubChem BioAssay AID1159580 (chemical genetic matrix, 2015).
Values joined by “and” are separate entries in the source; they are usually repeats but may differ in a detail not shown here. Identical values can stand only once. Among all 5,500 compounds or so, about 2,000 (36%) were called active. Not shown: some 18% with an inconclusive outcome. No stated cut-off is given here; in the data, active means normalized growth mostly below about 0.91 (no sharp cut-off); inconclusive means no clear call, values can overlap the other calls; inactive means mostly above about 0.92. This is one part of the list.

Assay: chemical genetic growth profiling, strain panel (AID 1159580);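 further: tested at 20 µM; growth read once vehicle control cultures reached saturation at 30 °C; 1 = growth at the plate median or of vehicle wells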
Settings: S. cerevisiae deletion strains, growth OD

Measured: normalized growth

CCCCOC(=O)c1ccccc1C(=O)OCCCC
inactive: locus YAL013W, strain DEP1, stronger effect = lower value 0.988 | locus YAL021C, strain ccr4, stronger effect = lower value 0.979 | locus YAL026C, strain drs2, stronger effect = lower value 0.989 | locus YAL030W, strain snc1, stronger effect = lower value 0.979 | locus YBL061C, strain skt5, stronger effect = lower value 0.986 | locus YBR009C, strain hhf1, stronger effect = lower value 0.968 | locus YBR021W, strain FUR4, stronger effect = lower value 0.955 | locus YBR023C, strain chs3, stronger effect = lower value 0.98 | locus YBR171W, strain sec66, stronger effect = lower value 0.959 | locus YBR229C, strain ROT2, stronger effect = lower value 0.981 | locus YBR231C, strain swc5, stronger effect = lower value 0.983 | locus YBR279W, strain paf1, stronger effect = lower value 0.994 | locus YCL011C, strain gbp2, stronger effect = lower value 0.979 | locus YCL016C, strain dcc1, stronger effect = lower value 0.985 | locus YCL029C, strain bik1, stronger effect = lower value 0.976 | locus YCL061C, strain MRC1, stronger effect = lower value 0.984 | locus YCL069W, strain vba3, stronger effect = lower value 0.985 | locus YCR088W, strain abp1, stronger effect = lower value 0.98 | locus YDL005C, strain med2, stronger effect = lower value 0.97 | locus YDL035C, strain GPR1, stronger effect = lower value 0.986 | locus YDL040C, strain nat1, stronger effect = lower value 0.985 | locus YDL074C, strain BRE1, stronger effect = lower value 0.984 | locus YDL101C, strain DUN1, stronger effect = lower value 0.986 | locus YDL134C, strain PPH21, stronger effect = lower value 0.988 | locus YDL185W, strain tfp1, stronger effect = lower value 0.961 | locus YDL192W, strain arf1, stronger effect = lower value 0.983 | locus YDR001C, strain nth1, stronger effect = lower value 0.984 | locus YDR069C, strain doa4, stronger effect = lower value 0.983 | locus YDR101C, strain arx1, stronger effect = lower value 0.984 | locus YDR137W, strain rgp1, stronger effect = lower value 0.905 | locus YDR150W, strain NUM1, stronger effect = lower value 0.989 | locus YDR159W, strain sac3, stronger effect = lower value 0.993 | locus YDR162C, strain NBP2, stronger effect = lower value 0.976 | locus YDR195W, strain ref2 1.07 | locus YDR297W, strain sur2, stronger effect = lower value 0.984 | locus YDR318W, strain mcm21, stronger effect = lower value 0.979 | locus YDR334W, strain swr1, stronger effect = lower value 0.991 | locus YDR335W, strain msn5, stronger effect = lower value 0.992 | locus YDR388W, stronger effect = lower value 0.961 | locus YDR392W, strain spt3, stronger effect = lower value 0.941 | locus YDR502C, strain sam2, stronger effect = lower value 0.977 | locus YEL003W, strain gim4, stronger effect = lower value 0.987 | locus YEL037C, strain rad23, stronger effect = lower value 0.992 | locus YEL061C, strain CIN8 (second series), stronger effect = lower value 0.989 | locus YEL061C, strain CIN8, stronger effect = lower value 0.992 | locus YER015W, strain faa2, stronger effect = lower value 0.986 | locus YER016W, strain bim1, stronger effect = lower value 0.986 | locus YER110C, stronger effect = lower value 0.974 | locus YER111C, strain swi4, stronger effect = lower value 0.999 | locus YER155C, strain BEM2 (second series), stronger effect = lower value 0.968 | locus YER155C, strain BEM2, stronger effect = lower value 0.98 | locus YER167W, strain BCK2, stronger effect = lower value 0.981 | locus YFR010W, strain ubp6, stronger effect = lower value 0.998 | locus YGL078C, strain dbp3, stronger effect = lower value 0.982 | locus YGL086W, strain mad1, stronger effect = lower value 0.98 | locus YGL167C, strain pmr1, stronger effect = lower value 0.957 | locus YGL173C, strain kem1, stronger effect = lower value 0.98 | locus YGL227W, strain vid30, stronger effect = lower value 0.984 | locus YGL240W, strain doc1, stronger effect = lower value 0.973 | locus YGL248W, strain PDE1, stronger effect = lower value 0.976 | locus YGL253W, strain hxk2, stronger effect = lower value 0.987 | locus YGR078C, strain PAC10, stronger effect = lower value 0.981 | locus YGR135W, strain pre9, stronger effect = lower value 0.988 | locus YGR229C, strain SMI1, stronger effect = lower value 0.948 | locus YGR252W, strain gcn5, stronger effect = lower value 0.992 | locus YHR013C, strain ard1, stronger effect = lower value 1.03 | locus YHR027C, strain rpn1, stronger effect = lower value 0.987 | locus YHR030C, strain SLT2, stronger effect = lower value 0.969 | locus YHR079C, strain IRE1 (second series), stronger effect = lower value 0.972 | locus YHR079C, strain IRE1, stronger effect = lower value 0.962 | locus YHR094C, strain hxt1, stronger effect = lower value 0.973 | locus YHR129C, strain ARP1, stronger effect = lower value 0.996 | locus YHR142W, strain chs7, stronger effect = lower value 0.944 | locus YHR200W, strain rpn10, stronger effect = lower value 0.985 | locus YIL066C, strain RNR3, stronger effect = lower value 0.972 | locus YIL073C, strain SPO22, stronger effect = lower value 0.867 | locus YIL125W, strain kgd1, stronger effect = lower value 0.988 | locus YIR030C, strain dcg1, stronger effect = lower value 0.978 | locus YJL092W, strain hpr5, stronger effect = lower value 0.98 | locus YJL095W, strain BCK1 (second series), stronger effect = lower value 0.985 | locus YJL095W, strain BCK1, stronger effect = lower value 0.979 and 0.96 | locus YJL115W, strain asf1, stronger effect = lower value 0.988 | locus YJL129C, strain trk1, stronger effect = lower value 0.886 | locus YJL134W, strain LCB3, stronger effect = lower value 0.984 | locus YJL154C, strain vps35, stronger effect = lower value 0.985 | locus YJL164C, strain tpk1, stronger effect = lower value 0.961 | locus YJL166W, strain qcr8, stronger effect = lower value 0.974 | locus YJL168C, strain set2, stronger effect = lower value 0.985 | locus YJL187C, strain SWE1 (second series), stronger effect = lower value 0.968 | locus YJL187C, strain SWE1, stronger effect = lower value 0.983 | locus YJR043C, strain POL32, stronger effect = lower value 0.982
